Measurements as given in the supplement of paper PMC11732987, “Enantioselective OTUD7B fragment discovery through chemoproteomics screening and high-throughput optimisation” (Communications Chemistry, 2025).
Unmarked numbers belong to inactive results.

Columns and labels:
Assay in all cases: log2 ratio of Biotin-Ahx-Ub-VS probe labelling (fragment/DMSO); higher = less target engagement (more negative = stronger competition), active = hit call of the paper (q ≤ 0.05, log2 ratio ≤ -1)
Details in all cases: compound concentration: 200 uM; treatment time: 3 h
[1] = target: USP9X (UniProt Q93008)
Method in brief: (§1)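 HEK293T lysate (495 µg per sample, in Tris/CHAPS/IGEPAL buffer with protease inhibitors) was treated in triplicate with fragment at 200 µM or with DMSO for 3 h. It was then treated with Biotin-Ahx-Ub-VS (0.5 µM final) for 1 h. Labelled DUBs were NeutrAvidin-enriched, digested with LysC and trypsin, and run by diaPASEF LC-MS/MS. Spectronaut label-free quantities were global-median-normalised. Values are average log2 ratios fragment/DMSO by unpaired t-test, using proteins with ≥2 unique peptides.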

[2] = target: UniProt O00487
Method in brief: as §1

[3] = target: UniProt O00507
Method in brief: as §1

[4] = target: UniProt P51784
Method in brief: as §1

[5] = target: T1, UniProt Q5T2D3
T1 sequence (whole entry): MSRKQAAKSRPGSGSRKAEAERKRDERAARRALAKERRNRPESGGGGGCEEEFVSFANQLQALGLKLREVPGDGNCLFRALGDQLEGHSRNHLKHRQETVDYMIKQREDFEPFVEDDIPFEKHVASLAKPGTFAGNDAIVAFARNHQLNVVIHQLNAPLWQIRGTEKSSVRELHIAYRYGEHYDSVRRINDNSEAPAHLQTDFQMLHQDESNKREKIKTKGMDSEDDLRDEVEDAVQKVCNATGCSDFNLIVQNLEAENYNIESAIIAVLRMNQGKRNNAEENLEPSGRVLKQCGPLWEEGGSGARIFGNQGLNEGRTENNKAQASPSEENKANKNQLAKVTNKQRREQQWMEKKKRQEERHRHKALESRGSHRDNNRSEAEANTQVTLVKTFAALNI
Method in brief: as §1

[6] = target: T2, UniProt Q8TE49
T2 sequence (whole entry): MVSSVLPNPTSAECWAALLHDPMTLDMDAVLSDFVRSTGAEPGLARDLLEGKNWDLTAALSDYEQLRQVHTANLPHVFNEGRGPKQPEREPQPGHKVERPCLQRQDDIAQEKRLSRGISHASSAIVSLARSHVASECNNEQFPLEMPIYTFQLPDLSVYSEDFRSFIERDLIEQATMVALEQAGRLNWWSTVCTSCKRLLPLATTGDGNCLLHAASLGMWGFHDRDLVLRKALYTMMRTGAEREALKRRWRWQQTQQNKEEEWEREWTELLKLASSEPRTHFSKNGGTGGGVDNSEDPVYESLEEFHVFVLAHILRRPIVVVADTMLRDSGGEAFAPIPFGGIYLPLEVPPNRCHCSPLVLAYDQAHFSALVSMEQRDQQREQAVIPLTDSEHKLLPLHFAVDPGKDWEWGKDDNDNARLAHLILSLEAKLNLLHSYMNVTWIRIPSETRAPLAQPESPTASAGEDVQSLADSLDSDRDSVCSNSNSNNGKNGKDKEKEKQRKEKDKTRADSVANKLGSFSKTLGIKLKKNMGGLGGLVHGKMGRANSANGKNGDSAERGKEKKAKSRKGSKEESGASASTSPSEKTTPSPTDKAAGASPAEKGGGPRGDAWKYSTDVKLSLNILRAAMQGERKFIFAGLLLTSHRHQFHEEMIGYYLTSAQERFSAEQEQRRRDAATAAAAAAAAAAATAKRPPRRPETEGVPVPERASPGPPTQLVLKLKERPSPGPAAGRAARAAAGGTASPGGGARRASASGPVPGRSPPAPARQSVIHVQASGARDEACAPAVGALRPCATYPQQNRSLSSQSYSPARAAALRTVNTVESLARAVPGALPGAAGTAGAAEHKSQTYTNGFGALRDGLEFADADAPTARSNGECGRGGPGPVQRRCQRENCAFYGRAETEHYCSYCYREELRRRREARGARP
Method in brief: as §1

[7] = target: T3, UniProt Q9P2H5
T3 sequence (whole entry): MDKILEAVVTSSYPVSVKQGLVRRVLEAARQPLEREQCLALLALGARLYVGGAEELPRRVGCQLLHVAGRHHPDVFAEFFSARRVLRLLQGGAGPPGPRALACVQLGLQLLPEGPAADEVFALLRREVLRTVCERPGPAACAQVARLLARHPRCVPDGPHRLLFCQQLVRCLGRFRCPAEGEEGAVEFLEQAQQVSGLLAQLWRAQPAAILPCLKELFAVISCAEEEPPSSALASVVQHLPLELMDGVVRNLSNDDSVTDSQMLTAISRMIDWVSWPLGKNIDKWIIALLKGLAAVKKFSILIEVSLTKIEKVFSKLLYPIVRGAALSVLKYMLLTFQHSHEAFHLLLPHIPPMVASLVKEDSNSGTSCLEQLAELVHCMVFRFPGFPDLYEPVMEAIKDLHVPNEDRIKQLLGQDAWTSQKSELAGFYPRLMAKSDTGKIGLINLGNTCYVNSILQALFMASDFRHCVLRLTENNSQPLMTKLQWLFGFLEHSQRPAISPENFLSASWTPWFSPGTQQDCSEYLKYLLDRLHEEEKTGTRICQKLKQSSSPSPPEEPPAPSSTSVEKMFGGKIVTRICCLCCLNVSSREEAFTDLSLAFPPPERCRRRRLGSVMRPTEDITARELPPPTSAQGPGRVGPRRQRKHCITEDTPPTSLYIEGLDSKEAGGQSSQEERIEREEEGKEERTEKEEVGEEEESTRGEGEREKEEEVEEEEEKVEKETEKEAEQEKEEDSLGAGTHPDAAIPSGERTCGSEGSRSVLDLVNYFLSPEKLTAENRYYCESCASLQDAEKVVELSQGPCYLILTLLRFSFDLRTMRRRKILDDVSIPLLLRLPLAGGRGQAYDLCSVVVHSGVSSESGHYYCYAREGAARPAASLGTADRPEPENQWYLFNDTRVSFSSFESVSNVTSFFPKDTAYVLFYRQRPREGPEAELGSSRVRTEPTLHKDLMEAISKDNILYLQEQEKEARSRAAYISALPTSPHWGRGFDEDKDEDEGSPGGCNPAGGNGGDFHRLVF
Method in brief: as §1

[8] = target: T4, UniProt Q9UGI0
T4 sequence (whole entry): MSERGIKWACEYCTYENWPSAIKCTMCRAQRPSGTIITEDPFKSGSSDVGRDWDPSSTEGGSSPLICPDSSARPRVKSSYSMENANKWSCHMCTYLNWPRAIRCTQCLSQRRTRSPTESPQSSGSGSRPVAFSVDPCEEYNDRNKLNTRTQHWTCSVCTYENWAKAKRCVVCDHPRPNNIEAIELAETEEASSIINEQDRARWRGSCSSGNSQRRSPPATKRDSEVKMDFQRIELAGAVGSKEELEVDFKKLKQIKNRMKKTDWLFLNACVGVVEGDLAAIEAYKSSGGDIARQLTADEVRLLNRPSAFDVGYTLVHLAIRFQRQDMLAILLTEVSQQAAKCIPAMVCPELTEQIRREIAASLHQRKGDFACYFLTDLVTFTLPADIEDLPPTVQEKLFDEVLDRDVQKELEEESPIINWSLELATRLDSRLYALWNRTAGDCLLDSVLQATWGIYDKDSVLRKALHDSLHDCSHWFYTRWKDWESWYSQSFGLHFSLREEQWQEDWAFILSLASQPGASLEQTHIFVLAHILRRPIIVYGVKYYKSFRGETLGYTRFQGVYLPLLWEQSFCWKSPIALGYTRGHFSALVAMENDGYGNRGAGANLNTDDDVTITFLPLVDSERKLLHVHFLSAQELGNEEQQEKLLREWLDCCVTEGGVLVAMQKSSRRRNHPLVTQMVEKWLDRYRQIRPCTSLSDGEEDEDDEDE
Method in brief: as §1

[9] = target: T5, YOD1 (UniProt Q5VVQ6)
T5 sequence (whole entry): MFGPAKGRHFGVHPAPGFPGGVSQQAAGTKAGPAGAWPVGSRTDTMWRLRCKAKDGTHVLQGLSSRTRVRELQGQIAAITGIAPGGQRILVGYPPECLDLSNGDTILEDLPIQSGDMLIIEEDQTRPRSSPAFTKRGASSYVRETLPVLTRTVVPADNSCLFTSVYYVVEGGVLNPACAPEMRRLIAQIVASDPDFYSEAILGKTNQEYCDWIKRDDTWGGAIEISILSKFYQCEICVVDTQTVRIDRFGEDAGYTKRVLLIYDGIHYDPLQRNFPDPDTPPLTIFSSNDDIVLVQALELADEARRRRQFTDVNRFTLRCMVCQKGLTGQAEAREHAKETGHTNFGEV
Method in brief: as §1

Chain of UniProt O00507 (O00507 whole entry): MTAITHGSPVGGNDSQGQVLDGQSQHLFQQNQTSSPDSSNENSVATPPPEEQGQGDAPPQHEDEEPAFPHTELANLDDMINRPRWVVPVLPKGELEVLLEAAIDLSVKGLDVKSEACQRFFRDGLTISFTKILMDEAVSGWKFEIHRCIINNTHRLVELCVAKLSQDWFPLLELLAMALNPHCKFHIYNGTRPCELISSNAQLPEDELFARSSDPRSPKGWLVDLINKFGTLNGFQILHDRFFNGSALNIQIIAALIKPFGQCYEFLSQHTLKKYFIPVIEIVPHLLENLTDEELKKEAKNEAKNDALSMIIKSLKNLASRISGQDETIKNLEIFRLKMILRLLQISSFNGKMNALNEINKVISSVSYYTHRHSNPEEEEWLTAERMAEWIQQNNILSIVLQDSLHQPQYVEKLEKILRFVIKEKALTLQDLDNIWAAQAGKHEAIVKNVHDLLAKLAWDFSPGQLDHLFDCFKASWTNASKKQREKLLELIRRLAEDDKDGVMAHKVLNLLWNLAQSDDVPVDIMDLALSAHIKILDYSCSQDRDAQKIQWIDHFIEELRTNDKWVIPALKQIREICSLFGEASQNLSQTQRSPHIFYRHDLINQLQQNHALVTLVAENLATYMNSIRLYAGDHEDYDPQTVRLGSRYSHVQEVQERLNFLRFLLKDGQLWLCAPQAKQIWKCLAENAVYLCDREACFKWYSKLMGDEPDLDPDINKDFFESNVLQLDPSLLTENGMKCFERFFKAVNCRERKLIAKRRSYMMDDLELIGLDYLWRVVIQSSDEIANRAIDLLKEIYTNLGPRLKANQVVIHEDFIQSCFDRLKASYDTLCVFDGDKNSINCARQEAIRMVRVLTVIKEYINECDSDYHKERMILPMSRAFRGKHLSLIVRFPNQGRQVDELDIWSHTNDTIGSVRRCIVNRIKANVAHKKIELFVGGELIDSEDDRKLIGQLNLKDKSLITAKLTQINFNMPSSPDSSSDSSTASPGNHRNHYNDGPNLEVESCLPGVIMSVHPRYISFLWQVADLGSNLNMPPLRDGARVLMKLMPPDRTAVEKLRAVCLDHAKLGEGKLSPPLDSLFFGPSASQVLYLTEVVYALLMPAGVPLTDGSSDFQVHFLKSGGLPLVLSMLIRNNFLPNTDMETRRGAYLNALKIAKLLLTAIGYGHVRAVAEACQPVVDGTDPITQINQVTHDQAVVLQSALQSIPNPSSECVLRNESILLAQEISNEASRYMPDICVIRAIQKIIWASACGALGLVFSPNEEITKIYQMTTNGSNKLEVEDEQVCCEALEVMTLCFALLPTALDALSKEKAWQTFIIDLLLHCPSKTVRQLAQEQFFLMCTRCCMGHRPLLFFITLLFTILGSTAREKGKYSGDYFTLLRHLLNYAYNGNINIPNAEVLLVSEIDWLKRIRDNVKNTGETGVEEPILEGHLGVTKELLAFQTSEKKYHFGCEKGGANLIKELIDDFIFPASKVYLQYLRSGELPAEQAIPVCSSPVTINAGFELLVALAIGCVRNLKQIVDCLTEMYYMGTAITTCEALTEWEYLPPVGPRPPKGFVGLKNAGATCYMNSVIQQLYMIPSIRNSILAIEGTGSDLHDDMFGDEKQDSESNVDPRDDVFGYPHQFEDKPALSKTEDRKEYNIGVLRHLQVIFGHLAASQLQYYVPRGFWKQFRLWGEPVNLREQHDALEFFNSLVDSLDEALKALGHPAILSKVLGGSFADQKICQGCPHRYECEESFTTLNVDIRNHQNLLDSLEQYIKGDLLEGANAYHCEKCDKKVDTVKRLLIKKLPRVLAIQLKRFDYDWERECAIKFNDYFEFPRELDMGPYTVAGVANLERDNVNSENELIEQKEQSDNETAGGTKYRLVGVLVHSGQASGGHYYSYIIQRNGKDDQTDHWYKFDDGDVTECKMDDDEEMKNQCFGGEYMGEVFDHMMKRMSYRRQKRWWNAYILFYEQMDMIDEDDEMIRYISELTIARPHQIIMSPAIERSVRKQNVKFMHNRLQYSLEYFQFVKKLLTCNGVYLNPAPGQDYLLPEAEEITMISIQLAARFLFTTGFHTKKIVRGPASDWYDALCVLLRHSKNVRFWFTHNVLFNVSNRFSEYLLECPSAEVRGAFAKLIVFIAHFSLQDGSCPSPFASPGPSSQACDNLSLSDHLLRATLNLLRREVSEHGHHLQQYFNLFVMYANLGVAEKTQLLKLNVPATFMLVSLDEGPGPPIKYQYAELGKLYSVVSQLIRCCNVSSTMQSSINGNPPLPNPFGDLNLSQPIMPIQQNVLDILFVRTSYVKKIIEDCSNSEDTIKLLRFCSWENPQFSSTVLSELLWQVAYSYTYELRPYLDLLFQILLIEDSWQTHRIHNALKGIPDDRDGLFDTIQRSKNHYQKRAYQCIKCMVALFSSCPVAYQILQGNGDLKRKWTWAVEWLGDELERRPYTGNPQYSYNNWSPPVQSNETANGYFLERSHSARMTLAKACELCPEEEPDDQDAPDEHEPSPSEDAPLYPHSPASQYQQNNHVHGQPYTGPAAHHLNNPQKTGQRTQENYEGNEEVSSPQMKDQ
Chain of USP9X (Q93008 whole entry, the tested form may be a part): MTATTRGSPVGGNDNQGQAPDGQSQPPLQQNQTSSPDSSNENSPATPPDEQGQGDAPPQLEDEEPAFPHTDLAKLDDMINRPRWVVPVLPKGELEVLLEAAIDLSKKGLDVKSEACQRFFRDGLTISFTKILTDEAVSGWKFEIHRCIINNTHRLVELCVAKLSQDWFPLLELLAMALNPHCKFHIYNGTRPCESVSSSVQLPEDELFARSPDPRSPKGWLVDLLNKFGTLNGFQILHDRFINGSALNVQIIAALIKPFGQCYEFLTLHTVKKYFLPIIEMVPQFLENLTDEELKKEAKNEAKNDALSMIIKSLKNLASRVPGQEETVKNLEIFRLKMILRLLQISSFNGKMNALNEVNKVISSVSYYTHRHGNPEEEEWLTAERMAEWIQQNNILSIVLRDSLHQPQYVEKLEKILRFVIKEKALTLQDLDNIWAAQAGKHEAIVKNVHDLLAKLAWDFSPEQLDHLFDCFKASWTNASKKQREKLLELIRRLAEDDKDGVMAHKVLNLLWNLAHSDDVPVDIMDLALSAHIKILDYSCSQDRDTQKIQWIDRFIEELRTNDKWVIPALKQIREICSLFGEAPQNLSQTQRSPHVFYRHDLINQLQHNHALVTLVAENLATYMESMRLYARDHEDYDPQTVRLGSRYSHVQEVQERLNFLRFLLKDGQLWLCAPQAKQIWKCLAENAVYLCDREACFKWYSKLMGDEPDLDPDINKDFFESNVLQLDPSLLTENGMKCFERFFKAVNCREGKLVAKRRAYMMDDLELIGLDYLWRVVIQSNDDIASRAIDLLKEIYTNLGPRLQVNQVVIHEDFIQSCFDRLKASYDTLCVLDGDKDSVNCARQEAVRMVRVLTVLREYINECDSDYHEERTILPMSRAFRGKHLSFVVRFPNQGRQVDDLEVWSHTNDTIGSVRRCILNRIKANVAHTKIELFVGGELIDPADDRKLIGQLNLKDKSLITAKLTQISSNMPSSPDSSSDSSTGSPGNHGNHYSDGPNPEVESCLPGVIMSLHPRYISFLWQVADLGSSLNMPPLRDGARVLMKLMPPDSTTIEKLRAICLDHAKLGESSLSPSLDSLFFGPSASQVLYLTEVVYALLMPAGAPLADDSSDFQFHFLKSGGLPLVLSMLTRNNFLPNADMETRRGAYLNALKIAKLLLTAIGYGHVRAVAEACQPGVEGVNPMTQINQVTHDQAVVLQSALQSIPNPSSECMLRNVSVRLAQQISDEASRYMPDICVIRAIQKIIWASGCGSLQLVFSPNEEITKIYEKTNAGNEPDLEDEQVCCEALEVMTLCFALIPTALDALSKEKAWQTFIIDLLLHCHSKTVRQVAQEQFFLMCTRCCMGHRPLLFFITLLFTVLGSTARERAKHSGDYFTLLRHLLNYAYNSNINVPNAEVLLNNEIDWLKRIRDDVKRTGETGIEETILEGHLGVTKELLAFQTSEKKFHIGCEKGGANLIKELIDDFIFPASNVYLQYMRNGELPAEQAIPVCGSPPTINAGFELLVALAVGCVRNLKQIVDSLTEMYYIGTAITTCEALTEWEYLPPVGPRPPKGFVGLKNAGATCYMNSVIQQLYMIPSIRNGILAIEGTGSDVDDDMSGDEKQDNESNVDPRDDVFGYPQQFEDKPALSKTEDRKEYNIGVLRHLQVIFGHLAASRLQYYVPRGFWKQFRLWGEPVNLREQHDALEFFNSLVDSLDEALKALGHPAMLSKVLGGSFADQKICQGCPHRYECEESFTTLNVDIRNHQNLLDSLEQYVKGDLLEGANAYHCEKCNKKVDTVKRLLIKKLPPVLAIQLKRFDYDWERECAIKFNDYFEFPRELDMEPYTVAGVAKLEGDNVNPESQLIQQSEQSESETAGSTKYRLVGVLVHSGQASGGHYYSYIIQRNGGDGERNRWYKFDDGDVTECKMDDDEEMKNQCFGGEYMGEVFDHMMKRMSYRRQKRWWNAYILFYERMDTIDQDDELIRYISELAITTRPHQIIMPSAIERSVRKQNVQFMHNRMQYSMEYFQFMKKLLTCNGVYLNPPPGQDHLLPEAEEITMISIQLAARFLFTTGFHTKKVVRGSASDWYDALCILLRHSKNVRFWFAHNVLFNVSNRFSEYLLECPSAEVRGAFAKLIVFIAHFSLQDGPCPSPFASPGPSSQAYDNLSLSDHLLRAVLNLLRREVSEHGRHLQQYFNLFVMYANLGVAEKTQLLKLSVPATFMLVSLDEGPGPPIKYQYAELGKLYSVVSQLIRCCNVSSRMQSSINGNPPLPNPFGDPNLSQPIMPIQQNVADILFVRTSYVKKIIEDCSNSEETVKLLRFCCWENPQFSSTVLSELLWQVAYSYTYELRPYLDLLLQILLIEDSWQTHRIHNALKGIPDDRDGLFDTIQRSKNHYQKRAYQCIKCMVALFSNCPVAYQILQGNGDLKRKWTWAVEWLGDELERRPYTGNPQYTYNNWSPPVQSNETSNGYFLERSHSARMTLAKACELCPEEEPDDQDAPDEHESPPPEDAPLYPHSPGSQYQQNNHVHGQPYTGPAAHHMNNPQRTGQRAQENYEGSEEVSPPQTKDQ

For `COCC1C=CCCN1C(=O)CCl` (centres undefined), the “log2 ratio of Biotin-Ahx-Ub-VS probe labelling” value (“log2 ratio” for short) [1] was -0.16, the “log2 ratio” value [2] was -0.0987 and the “log2 ratio” value [3] was -0.284. The “log2 ratio” value [4] was -0.0747, the “log2 ratio” value [5] was -0.118 and the “log2 ratio” value [6] was -0.259. For the same compound, the “log2 ratio” value [7] was -0.0309, the “log2 ratio” value [8] was -1.01 (active) and the “log2 ratio” value [9] was -0.0106.
